# BoNT-A LC inh2: blocks Botulinum neurotoxin A light chain protease | multiplex microsphere protease substrate cleavage, flow cytometry | inhibition, % at 10 µM | 360,000 tested, 0.17% active | AID 588499; further: plate controls were buffer without enzyme for full effect and enzyme alone for no effect
# BoNT F protease: blocks Botulinum neurotoxin F light chain protease | Multiplex microsphere protease cleavage assay, flow cytometry | AID 588497 | inhibition, % at 10 µM | 360,000 tested, 0.22% active; in the data active means inhibition above about 35%, passing the limit was not always enough; inconclusive means no clear call, values can overlap the other calls; further: plate controls were buffer without enzyme for full effect and enzyme alone for no effect
# Autofluor counter: flagged as autofluorescent in microsphere protease counterscreen; compound autofluorescence counterscreen, microsphere flow cytometry; hits give high values; fluorescence intensity (concentration not given with the values); 360,000 tested, 3.1% active; AID 624483; in the data active means fluorescence intensity above about 16000; inconclusive means no clear call, values can overlap the other calls
# Anthrax LF inh2: blocks Bacillus anthracis lethal factor protease | 360,000 tested, 0.12% active | P15917 | inhibition, % at 10 µM | multiplex microsphere protease cleavage assay, LF; further: plate controls were buffer without enzyme for full effect and enzyme alone for no effect
# 3CLpro inhibitor: SARS-CoV 3CLpro protease inhibition; P0C6X7; recombinant SARS-CoV 3CLpro, quenched FRET peptide cleavage; inhibition, % at 6 µM; 290,000 tested, 0.14% active; AID 1706; in the data active means inhibition above about 12%
# Active calls of the source: *; ? = inconclusive; / = no result shown. In the library only some 3.5% were active in any assay of this set; here they are far more common. Unless noted, no stated cut-off is given here; in the data, active means inhibition above about 30%; inconclusive means no clear call, values can overlap the other calls; inactive means below that.
SMILES,BoNT-A LC inh2,BoNT F protease,Autofluor counter,Anthrax LF inh2,3CLpro inhibitor
COc1ccc(S(=O)(=O)N(CC(=O)Nc2ccccc2C(=O)N2CCOCC2)c2ccc(F)cc2)cc1,0.6,-3.6,4857,-2.4,-1.1
Cc1ncoc1C(=O)Nc1ccc(Oc2ccccc2)cc1,2.8,-2.1,19937*,-2.7,-0.5
COc1cccc(C2Nc3ccccc3NC3=C2C(=O)CC(C)(C)C3)c1OC (configuration not stated),-3.8,?,3940,-7.6,-2.5
CC(C)CCNC(=O)C1CCN(c2nc3ccccc3o2)CC1,-1.5,-2.8,16365*,-7.0,2.0
O=S(=O)(c1ccc(F)cc1)N1CCN(c2ccccn2)CC1,-2.2,-5.8,4180,3.9,-6.8
Cc1ccc(C)c(C(=O)COC(=O)c2ccccc2N2C(=O)C3C4CCC(C4)C3C2=O)c1 (configuration not stated),?,-0.5,20251*,-0.9,-2.8
CN1C(=O)CC(N2CCN(CC(=O)N3CCCC3)CC2)C1=O (configuration not stated),0.9,0.7,3298,1.7,-4.0
COc1cc(C(=O)NCCc2ccc(F)cc2)c([N+](=O)[O-])cc1OC,-0.3,-2.8,2495,-0.7,4.2
CCOC(=O)c1ccc(NC2c3ncccc3C(=O)N2Cc2ccc(F)cc2)cc1 (configuration not stated),-1.4,-2.0,24047*,-2.9,1.5
O=P(Cc1ccccn1)(c1ccccc1)c1ccccc1,-2.5,-3.3,24061*,-3.2,-1.8
COc1cc(C(=O)NCCC(=O)N2CCCCC2)cc(OC)c1OC,-1.5,-13.9,3910,-15.6,1.2
CCn1c(Cn2nnc(-c3ccccc3)n2)nnc1SCC(=O)Nc1cccc(C(C)=O)c1,1.0,-1.9,7838,1.1,4.3
COc1cccc(NC(=O)CSc2nnc(Cc3cccs3)n2-c2ccc(C)cc2)c1,?,6.6,14630,-7.2,-0.7
COc1ccc(OCC(=O)Nc2ncc3c(n2)CC(C)(C)CC3=O)cc1,?,-4.2,22939*,-2.5,1.7
N#C/C(=C\c1cc(Cl)cc(Cl)c1O)C(=O)NC1CCCCC1,?,-0.2,16628*,0.6,-1.0
Cc1nn(C)c(C)c1S(=O)(=O)N1CCC(C(=O)NC2CCCc3ccccc32)CC1 (configuration not stated),-0.6,-5.3,6357,6.2,-1.3
CC[C@H](C)[C@H](NC(N)=O)C(=O)NCCc1ccc(Cl)cc1,0.2,1.2,4299,-0.4,3.8
CS(=O)(=O)Nc1ccc(C(=O)NCCC2=CCCCC2)cc1,?,-6.1,24230*,-0.9,-3.0
Cc1ccc(-n2c3c(c(=O)[nH]c2=O)C(C(F)(F)F)(C(F)(F)F)NC(=O)N3)cc1,0.7,-0.7,16132*,1.4,5.1
CN(C)c1ccc(C=O)c(Oc2ccccc2)c1,0.2,2.0,3792,0.4,/
C[C@H](CO)NC(=O)c1[nH]cnc1C(=O)Nc1cccc(Cl)c1,-0.3,0.4,3569,-5.0,/
COc1cc(C(C[N+](=O)[O-])c2c(C)[nH]c3ccccc23)cc(OC)c1OC (configuration not stated),-0.3,-3.2,21574*,-1.5,2.2
CCC(C)NC(=O)C(Cc1ccccc1)NS(=O)(=O)c1ccc2c(c1)CCC(=O)N2 (configuration not stated),1.6,-3.3,6284,1.9,-0.3
COc1ccc(S(=O)(=O)NCc2ccncc2)cc1OC,-2.1,-1.8,23943*,0.2,1.2
C/C(=N\NC(N)=S)c1ccc(-n2ccnc2)cc1,-0.9,1.9,3815,2.2,3.0
SMILES,BoNT-A LC inh2,BoNT F protease,Autofluor counter,Anthrax LF inh2,3CLpro inhibitor
Cc1cc(C(=O)NCc2cc(C)n(C)n2)sc1-c1ccccc1,3.0,3.2,18215*,-8.7,0.1
Cc1ccc2c(c1)[C@@H]1CN(C)CC[C@@H]1N2C(=O)Nc1cccc(C(F)(F)F)c1,-3.3,-5.4,23738*,-2.9,1.5
Cc1ccc(Cl)c(OCCCCN(C)Cc2ccccc2)c1,?,-3.1,22668*,-2.9,3.3
CCCNC(=O)c1ccccc1NC(=O)c1ccccc1N(C)S(C)(=O)=O,-0.5,?,4231,-1.1,-1.7
CCn1c(=O)n(CC)c2cc(S(=O)(=O)N3CCCCC3)c(C)cc21,0.0,-3.5,10905,-5.6,7.2
COc1ccc(-c2nc(CS(=O)CC(=O)N3CCCC3)c(C)o2)cc1 (configuration not stated),-0.3,-3.5,5246,-0.1,2.5
OCCSc1c(F)c(SCCO)c(SCCO)c(F)c1SCCO,-0.1,1.8,23508*,0.5,0.4
CC(C)(O)C#Cc1ccc(C(=O)NCCC(=O)O)s1,-0.7,-1.3,4626,-11.4,1.4
COc1ccc(NC(=O)CN(C2CCCCC2)S(C)(=O)=O)cc1Cl,-2.7,-5.2,21935*,-2.1,2.6
Cc1cc(C)c(S(=O)(=O)N2CCCOC2CNC(=O)C(=O)NCCCn2ccnc2)c(C)c1 (configuration not stated),-0.8,3.6,2462,0.4,2.6
O=C(CN1CCN(Cc2ccccc2)CC1)c1ccc(Br)cc1,0.2,-4.6,21164*,4.1,3.3
COc1cccc(NC(=O)C2CCN(S(=O)(=O)c3ccccc3)CC2)c1,2.6,11.4,4079,-6.4,6.5
O=C(COC(=O)C1CC2C=CC1C2)Nc1ccc2c(c1)OC(F)(F)O2 (configuration not stated),0.2,1.2,16493*,-1.2,-0.8
CCCC(=O)N1CCCC1(C)C(=O)Nc1cc(OC)c(OC)c(OC)c1 (configuration not stated),-0.3,7.7,3964,5.1,/
CC1=C(C(=O)N2CCOCC2)C(c2ccsc2)C2=C(CCCC2=O)N1 (configuration not stated),1.9,3.1,22793*,-1.6,-5.7
CCCCCCNc1cc(C)oc(=O)c1C(C)=O,-0.3,0.1,2546,-2.1,-1.5
COC(=O)n1c(=O)oc2cc(S(=O)(=O)N3CCCCC3)ccc21,?,2.9,21823*,-0.2,-2.0
CC(=O)c1cc(C#N)c(SCc2ccccn2)nc1C,-1.3,-10.7,4576,-0.7,0.4
CCC(Sc1nc2sc(C(=O)OC)c(C)c2c(=O)n1N)C(=O)N(CC)CC (configuration not stated),2.0,1.1,21202*,-5.6,-2.3
O=C(c1ccco1)N1CCN(C(=O)c2cc3cc([N+](=O)[O-])ccc3oc2=O)CC1,0.3,2.7,4147,-3.1,1.7
CC1(c2nnc(-c3cccc(Cl)c3)o2)CC(c2ccc(C#N)cc2)=NO1 (configuration not stated),-0.3,-7.8,2840,-2.0,/
O=C(Nc1c(F)cc(F)cc1Br)c1cccnc1,-0.9,-2.2,23919*,0.5,-1.5
Cc1c(S(=O)(=O)N2CCN(c3cccc(C(F)(F)F)c3)CC2)c(=O)n(C)c(=O)n1C,-0.9,-2.3,5536,-8.3,0.4
CCC(=O)N(C1=C(NC)C(=O)c2ccccc2C1=O)C(C)C,0.0,-5.2,2348,-0.1,10.2
CCC(C)NC(=O)CCNS(=O)(=O)c1ccc(Br)cc1 (configuration not stated),3.5,2.1,21722*,-3.9,2.2
CC1(C)CC(=O)c2ccc(OCc3ccc([N+](=O)[O-])cc3)cc2O1,-4.1,-14.2,?,1.5,-1.9
O=C(CCNS(=O)(=O)c1ccc(Br)cc1)NCc1ccc2c(c1)OCO2,-2.1,-2.7,24584*,-0.6,2.0
N#CC1=C(N)Oc2n[nH]c(-c3ccccc3)c2C1c1cccnc1 (configuration not stated),-0.2,-6.7,4132,-0.9,0.5
